D2 ag-1 – HTS Assay for Allosteric Agonists of the Human D2 Dopamine Receptor: Primary Screen for Agonists; 0.53% of 340,000 active; HEK293 T-REx D2 cells, calcium flux agonist mode; activation, % at 2 µM; D(2) dopamine receptor (Homo sapiens), P14416;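 active means activation over 3 SD above normal in the single-dose calcium agonist read, cut at about 30% in these data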; further: 0% is about no effect
Target sequence (P14416 whole entry, looked up): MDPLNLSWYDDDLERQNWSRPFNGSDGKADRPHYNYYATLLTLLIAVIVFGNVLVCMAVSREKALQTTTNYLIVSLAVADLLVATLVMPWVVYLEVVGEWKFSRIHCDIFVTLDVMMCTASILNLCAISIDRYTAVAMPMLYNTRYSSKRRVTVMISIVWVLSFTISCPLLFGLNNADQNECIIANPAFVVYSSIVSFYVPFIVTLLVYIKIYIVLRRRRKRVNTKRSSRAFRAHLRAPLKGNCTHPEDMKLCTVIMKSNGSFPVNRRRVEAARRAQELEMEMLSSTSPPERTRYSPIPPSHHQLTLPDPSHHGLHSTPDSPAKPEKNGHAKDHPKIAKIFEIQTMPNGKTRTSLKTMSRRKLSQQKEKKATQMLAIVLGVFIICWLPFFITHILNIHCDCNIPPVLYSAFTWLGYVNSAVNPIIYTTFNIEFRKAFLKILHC
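Agonism is scored from calcium flux in a force-coupled, inducible HEK293 cell line expressing D2, read kinetically for 180 s after compound addition against dopamine controls.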
D2 PAM-1 – Beta-Arrestin HTS for Positive Allosteric Modulators of the Human D2 Dopamine Receptor: Potentiators; D(2) dopamine receptor (Homo sapiens), P14416; DiscoveRx D2 beta-arrestin cells, luminescence, 90 min; 100% = 57 uM dopamine signal; potentiation, % (no concentration beside the values); 0.23% of 360,000 active; in the data active means potentiation above about 50%; inconclusive means mostly about 30% to 49%
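PathHunter D2 cells, attached overnight at 37 deg C, received compound in DMSO plus dopamine at EC20 (50 nM final) for 90 min at 37 deg C. Beta-arrestin recruitment was read as luminescence after 1 h with detection reagent at ambient temperature.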
D2 PAM-2 – HTS Assay for Positive Allosteric Modulators of the Human D2 Dopamine Receptor: Primary Screen for Potentiators. D(2) dopamine receptor (Homo sapiens), P14416. HEK293 T-REx D2, calcium flux, EC20 dopamine potentiation. potentiation, % at 10 µM. 0.34% of 340,000 active. AID 485347, 2010;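 active means potentiation over 3 SD above the plate norm, cut at about 30% in these data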; further: 0% is about no effect
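Tetracycline-induced Hek293 Trex D2 cells, force-coupled to calcium, loaded with no-wash calcium dye. Compound added with 180 s kinetic read for agonism, then EC20 dopamine and a further 180 s read for potentiation.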
D2 ag-2 – Beta-Arrestin HTS for Positive Allosteric Modulators of the Human D2 Dopamine Receptor: Agonists | 0.084% of 360,000 active | DiscoveRx PathHunter D2 beta-arrestin, luminescence, 90 min; 100% = 57 uM dopamine signal | activation, % (concentration not given with the values) | D(2) dopamine receptor (Homo sapiens), P14416; in the data active means activation above about 40%; inconclusive means between about 15% and that limit
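DiscoveRx PathHunter D2 beta-arrestin cells (2,100/well) attached overnight, then compound-stimulated 90 min at 37 C in HBSS/10 mM HEPES/0.1% Tween-20 buffer; beta-galactosidase complementation read by luminescence after 1 h at ambient temperature. Dopamine 57 uM final (EC100) as control.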
D2 antag – HTS Assay for Allosteric Antagonists of the Human D2 Dopamine Receptor: Primary Screen for Antagonists; D(2) dopamine receptor (Homo sapiens), P14416; HEK293 TREx D2 cells, calcium flux, dopamine EC80; inhibition, % at 10 µM; 2% of 340,000 active; AID 485344, 2010; in the data active means inhibition above about 30%; inactive means below that, where a call was filed; further: 0% is about no effect
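Calcium flux kinetic readout in an inducible HEK293 TREx D2 line plated overnight at 30 C. After 180 s compound exposure, an EC80 dopamine challenge follows with another 180 s kinetic read to detect antagonism.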
D3 arrestin ag – qHTS of D3 Dopamine Receptor Agonist: D3 Dopamine Receptor B-arrestin Agonist Confirmatory Assay | 4% of 2,300 active | DiscoveRx D3 beta-arrestin cells, luminescence, 90 min | AID 720506, 2013 | Potency, µM (top dose mostly 76.9 µM), for the others: at the highest dose activation, most hits filed as activators | shares compounds with D2 ag-1;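 further: potency means the concentration at half of the fitted maximal effect; 100% = dopamine control response; nearly all actives have a fitted effect of over 70% in size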
D2 ag-3 – qHTS of D3 Dopamine Receptor Agonist: D2 Dopamine Receptor B-arrestin Agonist Counterscreen | shares compounds with D2 ag-1 | DiscoveRx PathHunter D2 beta-arrestin, luminescence, 90 min; response scale: percent relative to full dopamine signal | Potency, µM (series often up to 76.9 µM), for inactives: at the top dose activation, usual class: activators | 5.9% of 2,300 active; further: potency means the concentration at half of the fitted maximal effect; % of control where 0% means no effect; nearly all actives have a fitted effect of over 70% in size
* = called active by the depositor; ? = inconclusive; . = no result given. Most compounds without a hit are left out; they make up all but 2.4% or so of the library. Unless noted, the call rests on the fitted dose curve; in most records, active means well fitted activation curve with a large enough effect; inconclusive means small, poorly fitted or top-dose-only effect; inactive means flat fitted curve, though single readings scatter.

SMILES	D2 ag-1	D2 PAM-1	D2 PAM-2	D2 ag-2	D2 antag	D3 arrestin ag	D2 ag-3
CCN1CCN(C(=O)c2ccc(NS(=O)(=O)c3ccccc3)cc2)CC1	0.8	-15.3	-4.8	-3.5	-3.9	.	.
O=S(=O)(Nc1cc(F)ccc1F)c1cccc2nonc12	0.4	0.4	9.6	-6.0	-7.3	.	.
Cc1ccc(NC(=O)OCCN2CCN(Cc3ccccc3)CCC2=O)cc1	50.4*	-5.0	-12.5	0.2	42.7*	8.2%	?
C=CCc1cc(C)ccc1OCC(O)CN1CCN(c2ccccc2)CC1 (stereo unspecified)	61.9*	-13.1	-27.9	6.0	79.9*	0.631µM*	14.2%
Clc1ccc2nc(-c3ccccc3)c(CC3CCCCC3)n2c1	.	-3.5	.	-6.3	.	.	.
COc1ccccc1NC(=O)C1=C(C)Nc2ncnn2C1c1ccc[nH]1 (stereo unspecified)	13.9	.	-12.9	.	.	.	.
Cc1cccc(N2CCN(CC(O)COc3ccccc3)CC2)c1 (stereo unspecified)	.	-16.8	.	2.7	.	.	.
COc1ccc(C(=O)N2CCN(Cc3cc(OC)ccc3OC)CC2)cc1	0.2	-2.8	-24.9	0.5	-36.1	.	.
COc1ccc(C(=O)N2CCC(C(=O)N3CCN(c4ccc(OC)cc4)CC3)CC2)cc1	1.0	1.7	2.7	-1.1	5.4	.	.
Cc1ccc(N/C(N)=N/c2nc(C)cc(C)n2)cc1	79.6*	-27.4	-33.8	0.4	31.1*	-3.9%	3.5%
COc1cccc(OCC(O)CN2CCN(c3ccc(F)cc3)CC2)c1 (stereo unspecified)	33.9*	-12.7	-20.1	1.4	80.4*	9.6%	3.0%
COc1ccc(N2C(S)=C(C#N)C(=O)NC2c2ccco2)cc1 (stereo unspecified)	50.0*	-6.1	-19.9	3.1	8.7	1.1%	-2.5%
Cc1ccc(S(=O)(=O)Nc2ccc3c(c2)nc(CCN2CCN(c4ccccn4)CC2)n3C)cc1	0.0	-25.4	-6.5	6.5	51.2*	8.2%	25.4%
COc1ccc(-c2nc(CN3CCN(C(=O)c4ccco4)CC3)c(C)o2)c(F)c1	60.8*	15.5	-15.9	?	25.5	?	?
OC(COc1ccc2c(c1)CCC2)CN1CCN(c2ccccc2F)CC1 (stereo unspecified)	0.7	-30.2	8.1	14.8	-20.5	.	.
COc1ccc(S(=O)(=O)N2CCC(C(=O)NCCN3CCOCC3)CC2)cc1OC	0.3	-5.5	-3.6	-8.1	-9.0	.	.
Cc1ccc(NC(=O)c2nc[nH]c2C(=O)NC2CCN(C(=O)OC(C)(C)C)CC2)cc1	.	-8.1	.	-2.2	.	.	.
COc1ccc(S(=O)(=O)Nc2cc3c4c(c2)CCN4C(=O)CC3)cc1C	0.4	-1.3	-4.6	-0.9	14.9	.	.
